Experimental data published in ChEMBL document CHEMBL1201862, “PubChem BioAssay data set” (2004).
Hit rate of the full screen: of about 400,000 compounds, about 1,900 (0.47%) were called active. Inconclusive results (about 14%) are left out. No rule for the calls is given here. This excerpt belongs to a sample that is enriched for actives.

Target: Ataxin-2 (Homo sapiens) (UniProt Q99700)
Assay: qHTS for Inhibitors of ATXN expression.
Format: functional

Sequence of Ataxin-2 (Homo sapiens) (Q99700 whole entry): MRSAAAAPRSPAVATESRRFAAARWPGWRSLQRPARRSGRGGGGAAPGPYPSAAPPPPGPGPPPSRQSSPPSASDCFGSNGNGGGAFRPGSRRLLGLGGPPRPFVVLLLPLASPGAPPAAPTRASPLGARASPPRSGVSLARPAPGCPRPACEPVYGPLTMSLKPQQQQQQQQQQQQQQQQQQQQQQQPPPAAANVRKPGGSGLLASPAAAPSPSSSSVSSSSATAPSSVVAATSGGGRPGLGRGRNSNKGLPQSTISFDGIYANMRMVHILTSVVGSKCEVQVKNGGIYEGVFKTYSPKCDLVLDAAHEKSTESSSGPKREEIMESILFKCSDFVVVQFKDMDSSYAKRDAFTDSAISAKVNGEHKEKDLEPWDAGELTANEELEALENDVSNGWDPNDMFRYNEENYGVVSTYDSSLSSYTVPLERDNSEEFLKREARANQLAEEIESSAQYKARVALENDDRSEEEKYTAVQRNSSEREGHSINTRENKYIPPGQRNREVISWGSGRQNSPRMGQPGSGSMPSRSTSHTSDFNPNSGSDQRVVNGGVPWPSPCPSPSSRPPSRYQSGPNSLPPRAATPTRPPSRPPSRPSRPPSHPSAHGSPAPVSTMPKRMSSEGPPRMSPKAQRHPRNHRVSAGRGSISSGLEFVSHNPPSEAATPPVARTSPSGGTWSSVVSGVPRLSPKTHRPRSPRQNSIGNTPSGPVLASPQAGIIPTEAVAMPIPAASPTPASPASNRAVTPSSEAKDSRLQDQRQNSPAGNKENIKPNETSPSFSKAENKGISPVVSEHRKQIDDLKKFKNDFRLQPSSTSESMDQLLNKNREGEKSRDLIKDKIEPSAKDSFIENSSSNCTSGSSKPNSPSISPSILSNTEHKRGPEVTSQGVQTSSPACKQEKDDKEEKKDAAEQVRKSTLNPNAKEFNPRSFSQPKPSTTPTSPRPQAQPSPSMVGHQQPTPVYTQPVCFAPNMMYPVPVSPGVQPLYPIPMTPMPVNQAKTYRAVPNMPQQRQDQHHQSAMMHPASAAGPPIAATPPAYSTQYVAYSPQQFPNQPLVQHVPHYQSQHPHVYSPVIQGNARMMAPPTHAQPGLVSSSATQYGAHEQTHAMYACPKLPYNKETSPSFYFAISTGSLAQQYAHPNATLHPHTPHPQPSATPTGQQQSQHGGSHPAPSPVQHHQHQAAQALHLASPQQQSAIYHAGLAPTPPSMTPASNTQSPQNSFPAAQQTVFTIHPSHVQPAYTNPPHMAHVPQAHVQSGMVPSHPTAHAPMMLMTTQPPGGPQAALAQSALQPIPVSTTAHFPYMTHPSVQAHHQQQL

Question: CCCCn1c(NC(=O)c2ccc(Br)o2)c(C(=O)OCC)c2nc3ccccc3nc21 was tested. Which Potency did it give?
Answer: inactive

Question: How did the Potency turn out when CCN1C(=O)C(=CNNC(=O)c2ccncc2)C(=O)N(CC)C1=S was run?
Answer: inactive

Question: With Nc1c(C(=O)NCCN2CCOCC2)c2nc3ccccc3nc2n1Cc1ccccc1 as the compound, how does the Potency read?
Answer: inactive

Question: Which Potency does the source give for CCOc1ccc(N2C(=O)NC(=O)/C(=C\c3ccccc3[N+](=O)[O-])C2=O)cc1 here?
Answer: inactive

Question: With Nc1ccc2ccc3cccc[n+]3c2c1 as the compound, how does the Potency read?
Answer: inactive

Question: With CCN(C(=O)COC(=O)c1cn(C)c2ccccc12)c1ccc(F)cc1 as the compound, how does the Potency read?
Answer: inactive

Question: Which Potency does the source give for COc1ccc(-n2c(/C=C/c3ccc(O)c(OC)c3)nc3ccccc3c2=O)cc1 here?
Answer: inactive

Question: With COc1ccc(Br)cc1CNCCc1cccc(Cl)c1 as the compound, how does the Potency read?
Answer: inactive

Question: For COc1ccc(NC(=O)c2cccn(Cc3ccc(Cl)cc3)c2=O)c(OC)c1, which Potency is on record?
Answer: inactive

Question: For CC[n+]1c(/C=C/C=C/c2ccc(N(C)C)cc2)sc2ccccc21, which Potency is on record?
Answer: 5.32 µM (active)

Question: How did the Potency turn out when COCCCn1c(N)c(C(=O)NCc2ccco2)c2nc3ccccc3nc21 was run?
Answer: inactive

Question: How did the Potency turn out when CC(C)(C)n1nnnc1C(c1cc2ccccc2o1)N1CCC2(CC1)C(=O)NCN2c1ccccc1 (configuration not stated) was run?
Answer: 39.8 µM (active)

Question: For CCCC[C@@H](C)C[C@@H](C)C(=O)N(C)[C@@H](CC(C)C)C(=O)N[C@H](C(=O)N(C)[C@H](C(=O)N1C[C@@H](O)C[C@H]1C(=O)N1C(=O)C=C[C@@H]1C)C(C)C)C(C)OC(C)=O (some centres not stated), which Potency is on record?
Answer: 10 µM (active)

Question: Which Potency does the source give for CCOC(=O)[C@]12Cc3cc(C)ccc3[C@H]1N(C(C)C)C(=O)c1ccccc12 here?
Answer: 11.2 µM (active)

Question: How did the Potency turn out when O=C(NCCc1ccccc1)[C@@H]1CC=C[C@@H]2CCN(Cc3ccc(Cl)c(Cl)c3)C(=O)[C@@H]21 was run?
Answer: 25.1 µM (active)

Question: How did the Potency turn out when NP(=O)(Oc1ccc(Cl)cc1)Oc1ccc(Cl)cc1 was run?
Answer: inactive

Question: COc1ccc(N2C(=O)NC(=O)/C(=C\c3c[nH]c4ccccc34)C2=O)cc1 was tested. Which Potency did it give?
Answer: inactive

Question: With O=C(Nc1cccc2ncccc12)c1ccccc1Cl as the compound, how does the Potency read?
Answer: inactive

Question: Which Potency does the source give for Cc1cccc(N2C(=O)NC(=O)/C(=C/c3cc4c(cc3[N+](=O)[O-])OCO4)C2=O)c1 here?
Answer: inactive

Question: How did the Potency turn out when CC[C@@H]1CN2CCc3cc(OC)c(OC)cc3[C@H]2C[C@@H]1C[C@H]1NCCc2cc(OC)c(OC)cc21 was run?
Answer: 0.316 µM (active)

Question: How did the Potency turn out when CCCCN1C(=O)/C(=C/NNC(=O)c2ccncc2)C(=O)NC1=S was run?
Answer: inactive

Question: C=C(C=O)CC1CC(O)[C@]2(C)OC3CC4OC5C[C@]6(C)O[C@]7(C)CCC8OC9C[C@]%10(C)OC%11C(C)=CC(=O)OC%11CC%10OC9C[C@@H](C)C8OC7CC6O[C@]5(C)CC5OC5C4OC3CC2O1 (some centres not stated) was tested. Which Potency did it give?
Answer: 1.26 µM (active)

Question: Which Potency does the source give for NS(=O)(=O)c1ccc(NC=C2C(=O)N(C3CCCCC3)C(=O)N(C3CCCCC3)C2=O)cc1 here?
Answer: 39.8 µM (active)

Question: Which Potency does the source give for N=C(N)N/N=C/c1ccc(N(c2ccccc2)c2ccccc2)cc1 here?
Answer: inactive

Question: Which Potency does the source give for O=C1NC(=S)N(c2ccc(F)cc2)C(=O)/C1=C\c1ccoc1 here?
Answer: inactive

Question: With O=C(NC1CCCCC1)N1Cc2cc(-c3ccccc3)ccc2-n2nncc2C1 as the compound, how does the Potency read?
Answer: 39.8 µM (active)

Question: Which Potency does the source give for C[C@@H]1O[C@H](O[C@@H]2CC[C@@]3(C=O)[C@H]4CC[C@@]5(C)[C@@H](C6=CC(=O)OC6)CC[C@@]5(O)[C@@H]4CC[C@]3(O)C2)C[C@H](O)[C@@H]1O here?
Answer: 3.55 µM (active)

Question: How did the Potency turn out when C=C1C(=O)OC2CC3(C)OC3CCC(C)=CC(OC(C)=O)C12 (configuration not stated) was run?
Answer: 33.6 µM (active)

Question: C[C@H]1CC[C@@H]2[C@@H](C)[C@H]3[C@H](C[C@H]4[C@@H]5CC=C6C[C@@H](O[C@@H]7O[C@H](CO)[C@H](O)[C@H](O[C@@H]8O[C@H](CO)[C@@H](O)[C@H](O)[C@H]8O)[C@H]7O[C@@H]7O[C@@H](C)[C@H](O)[C@@H](O)[C@H]7O)CC[C@]6(C)[C@H]5CC[C@]34C)N2C1 was tested. Which Potency did it give?
Answer: 22.4 µM (active)

Question: With CN1/C(=C\C=C2C(=O)NC(=S)NC2=O)C(C)(C)c2ccccc21 as the compound, how does the Potency read?
Answer: 35.5 µM (active)

Question: With CCCCCCCCn1sccc1=O as the compound, how does the Potency read?
Answer: 25.1 µM (active)

Question: How did the Potency turn out when CCN(CCCl)c1cc(CN(C)C)cc(NC(=O)c2ccc(C(=O)Nc3cc(CN(C)C)cc(N(CC)CCCl)c3)cc2)c1 was run?
Answer: 20 µM (active)

Question: For C[C@@]12CC[C@H]3[C@@H](CC[C@]4(O)C[C@H](O)CC[C@@]34C=O)[C@]1(O)CC[C@@H]2C1=CC(=O)OC1, which Potency is on record?
Answer: 0.708 µM (active)

Question: With C[C@@H]1O[C@H](O[C@H]2C[C@@H](O)[C@@]3(CO)[C@H]4[C@@H](O)C[C@]5(C)[C@@H](C6=CC(=O)OC6)CC[C@]5(O)[C@H]4CC[C@]3(O)C2)[C@@H](O)[C@H](O)[C@@H]1O as the compound, how does the Potency read?
Answer: 0.0891 µM (active)

Question: With O=[N+]([O-])c1ccc(N2CCOCC2)c2cccnc12 as the compound, how does the Potency read?
Answer: inactive

Question: How did the Potency turn out when CN1CC[C@@]2(C)c3cc(O)ccc3N(C)C12 (some centres not stated) was run?
Answer: 28.2 µM (active)

Question: How did the Potency turn out when CN(C)CC(C(=O)Cc1ccccc1)c1ccccc1 (configuration not stated) was run?
Answer: 25.1 µM (active)

Question: Which Potency does the source give for O=C1NC(=O)C(=Cc2ccc(-c3ccccc3[N+](=O)[O-])o2)C(=O)N1 here?
Answer: inactive

Question: How did the Potency turn out when N=C(N)N/N=C/c1ccc(N2CCOCC2)cc1 was run?
Answer: inactive

Question: How did the Potency turn out when Cc1c(CC(=O)N2C[C@H]3C[C@@H](C2)c2cccc(=O)n2C3)c(=O)oc2c(C)c(O)ccc12 was run?
Answer: inactive

Question: Which Potency does the source give for CCCN1CCc2cccc3c2[C@H]1Cc1ccc(O)c(O)c1-3 here?
Answer: 35.5 µM (active)

Question: With CC(=O)OC(C)(C)/C=C/C(=O)C(C)(O)C1C(O)CC2(C)C3CC=C4C(CC(O)C(=O)C4(C)C)C3(C)C(=O)CC12C (configuration not stated) as the compound, how does the Potency read?
Answer: 0.189 µM (active)

Question: Which Potency does the source give for COc1ccc(S(=O)(=O)Nc2ccccc2OC)cc1NN=C1C(=O)NC(=S)NC1=O here?
Answer: 39.8 µM (active)

Question: Which Potency does the source give for COCCOC(=O)c1c(N)n(Cc2ccco2)c2nc3ccccc3nc12 here?
Answer: inactive

Question: How did the Potency turn out when C#CCN1C(=O)S/C(=C\c2ccc(N3CCOCC3)cc2C)C1=O was run?
Answer: inactive

Question: With N#CC1=C(N)Oc2c(c(=O)oc3ccccc23)C1c1ccc([N+](=O)[O-])o1 (configuration not stated) as the compound, how does the Potency read?
Answer: inactive

Question: How did the Potency turn out when COc1ccc(-n2nnnc2C(c2ccccc2OC(F)(F)F)N2CCC3(CC2)C(=O)NCN3c2ccccc2)cc1 (configuration not stated) was run?
Answer: 39.8 µM (active)

Question: Oc1nc2ccccc2n1C1CCN(C(CCc2ccccc2)c2nnnn2C2CCCCC2)CC1 (configuration not stated) was tested. Which Potency did it give?
Answer: 39.8 µM (active)

Question: With CCCCn1c(NS(=O)(=O)c2ccc(C)cc2)c(C(=O)OCC)c2nc3ccccc3nc21 as the compound, how does the Potency read?
Answer: inactive

Question: For CN1C(=O)/C(=C/c2cccn2-c2ccc3ccccc3c2)C(=O)NC1=S, which Potency is on record?
Answer: 39.8 µM (active)

Question: COP(=O)(OC)c1nc(-c2ccc([N+](=O)[O-])cc2)oc1N1CCCCC1 was tested. Which Potency did it give?
Answer: inactive

Question: Cc1cc(C)cc(N2C(=O)NC(=O)/C(=C/c3cccn3-c3ccc(Cl)cc3)C2=O)c1 was tested. Which Potency did it give?
Answer: 39.8 µM (active)
